Source: PubChem BioAssay (EPA / NIEHS)
Activity calls are given as the source filed them. The calls were made as follows: active = hit-call score of the fitted dose curve at least 0.9, where 1 is the maximum; inactive = score below 0.9.

How the values were obtained:
[1] = ATG_CRE_CIS: Attagene CIS-FACTORIAL HepG2 Assay for human cAMP Responsive Element (CRE) binding protein 3 (AID 2282926); details: HepG2 CRE cis-reporter, Attagene multiplexed mRNA; actives raise or lower the signal
Method in brief: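 Endogenous transcription factor activity read via CRE-regulated reporter transcripts in transfected HepG2 cells. After 24 h exposure, RNA was reverse-transcribed, amplified, fluorescently labelled and sized by capillary electrophoresis; gain or loss fitted against DMSO.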

[2] = ATG_CMV_CIS: Attagene CIS-FACTORIAL HepG2 Assay for human CMV (Internal Marker) (AID 2282928); details: HepG2 CMV promoter reporter, transcription factor profiling; actives raise or lower the signal;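 also: endpoint acts as a background internal control marker rather than a target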
Method in brief: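 24 h chemical treatment, HepG2 with transient multi-reporter transfection; RNA → oligo(dT) RT → PCR → 6-FAM extension → HpaI digest → CE fluorescence. Bidirectional fit, DMSO negative control.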

[3] = ATG_DR4_LXR_CIS: Attagene CIS-FACTORIAL HepG2 Assay for human Liver X Receptor (LXR), DR4 submotif (AID 2282929); details: HepG2 Attagene DR4 cis-reporter, mRNA transcription; actives raise or lower the signal
Method in brief: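 Readout: reporter transcript fluorescence after RT-PCR and capillary electrophoresis, fitted bidirectionally against DMSO controls. Human HepG2 liver cells carried transiently transfected multiplexed reporter constructs; endogenous transcription factor activity measured 24 h post-dosing.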

[4] = target: Aryl hydrocarbon receptor (Homo sapiens) (UniProt P35869); experiment: ATG_Ahr_CIS: Attagene CIS-FACTORIAL HepG2 Assay for human Aryl Hydrocarbon Receptor (Ahr) (AID 2282930); details: HepG2 AhR cis-factorial reporter transcription; actives raise or lower the signal
Sequence of Aryl hydrocarbon receptor (Homo sapiens) (P35869 whole entry, looked up): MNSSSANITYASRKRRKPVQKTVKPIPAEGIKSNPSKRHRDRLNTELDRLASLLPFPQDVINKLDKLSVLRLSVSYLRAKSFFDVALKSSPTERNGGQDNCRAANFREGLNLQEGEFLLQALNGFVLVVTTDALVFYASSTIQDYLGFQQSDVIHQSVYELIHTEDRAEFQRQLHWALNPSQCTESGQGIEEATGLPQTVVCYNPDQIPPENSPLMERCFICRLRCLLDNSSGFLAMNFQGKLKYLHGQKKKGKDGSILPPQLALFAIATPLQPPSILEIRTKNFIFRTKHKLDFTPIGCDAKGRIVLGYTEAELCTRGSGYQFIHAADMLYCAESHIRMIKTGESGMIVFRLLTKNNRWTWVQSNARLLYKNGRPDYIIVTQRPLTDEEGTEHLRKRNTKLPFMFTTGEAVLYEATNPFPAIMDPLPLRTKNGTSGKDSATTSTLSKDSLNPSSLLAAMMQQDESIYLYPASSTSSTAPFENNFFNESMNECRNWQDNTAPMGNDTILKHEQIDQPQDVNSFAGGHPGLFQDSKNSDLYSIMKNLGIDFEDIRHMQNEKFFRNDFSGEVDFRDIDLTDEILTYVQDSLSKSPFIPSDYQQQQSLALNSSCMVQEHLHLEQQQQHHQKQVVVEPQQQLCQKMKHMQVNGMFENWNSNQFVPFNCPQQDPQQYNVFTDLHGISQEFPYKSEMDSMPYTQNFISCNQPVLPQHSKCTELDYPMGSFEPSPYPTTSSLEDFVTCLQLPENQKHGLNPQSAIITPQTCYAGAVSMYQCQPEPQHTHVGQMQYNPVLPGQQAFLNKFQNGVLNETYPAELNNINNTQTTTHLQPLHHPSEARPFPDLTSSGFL
Method in brief: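 Following 24 h of chemical dosing, transfected HepG2 liver cells with cis-driven reporter units were lysed for RNA; reporter mRNA was quantified via RT-PCR and capillary electrophoresis, and responses fitted bidirectionally from DMSO.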

[5] = ATG_AP_1_CIS: Attagene CIS-FACTORIAL HepG2 Assay for human Activator Protein 1 (AP-1) (AID 2282931); details: HepG2 Attagene cis-factorial AP-1 reporter mRNA; actives raise or lower the signal
Method in brief: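 Reporter transcripts were measured 24 h after dosing by RT-PCR and capillary electrophoresis of fluorescent fragments. Cells: HepG2 carrying transfected cis-regulated reporter constructs reading endogenous factor activity. Gain or loss fitted against DMSO.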

[6] = ATG_AP_2_CIS: Attagene CIS-FACTORIAL HepG2 Assay for human Activator Protein 2 (AP-2) (AID 2282932); details: HepG2 AP-2 cis-reporter, Attagene transcription factor profiling; actives raise or lower the signal
Method in brief: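 Assay in transfected HepG2 with promoter-regulated reporters, 24 h incubation after dosing. Signal is reporter mRNA fluorescence (RT-PCR, capillary electrophoresis), analysed for both increases and decreases relative to DMSO controls.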

[7] = ATG_BRE_CIS: Attagene CIS-FACTORIAL HepG2 Assay for human Bone Morphogenetic Protein (BMP) Response Element (BRE) (AID 2282933); details: HepG2 BMP response element reporter, Attagene transcription factor profiling; actives raise or lower the signal
Method in brief: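 Endogenous transcription factor activity at a BMP response element was monitored in transfected HepG2 cells 24 h after dosing. Fluorescent RT-PCR products were resolved by capillary electrophoresis, and activity was fitted in both directions versus DMSO.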

[8] = target: Retinoic acid receptor alpha (Homo sapiens) (UniProt P10276); experiment: ATG_DR5_RAR_CIS: Attagene CIS-FACTORIAL HepG2 Assay for human Retinoic Acid Receptor Alpha (RARE), DR5 submotif (AID 2282934); details: HepG2 Attagene cis-factorial RARE DR5 reporter, mRNA; actives raise or lower the signal
Sequence of Retinoic acid receptor alpha (Homo sapiens) (P10276 whole entry, looked up): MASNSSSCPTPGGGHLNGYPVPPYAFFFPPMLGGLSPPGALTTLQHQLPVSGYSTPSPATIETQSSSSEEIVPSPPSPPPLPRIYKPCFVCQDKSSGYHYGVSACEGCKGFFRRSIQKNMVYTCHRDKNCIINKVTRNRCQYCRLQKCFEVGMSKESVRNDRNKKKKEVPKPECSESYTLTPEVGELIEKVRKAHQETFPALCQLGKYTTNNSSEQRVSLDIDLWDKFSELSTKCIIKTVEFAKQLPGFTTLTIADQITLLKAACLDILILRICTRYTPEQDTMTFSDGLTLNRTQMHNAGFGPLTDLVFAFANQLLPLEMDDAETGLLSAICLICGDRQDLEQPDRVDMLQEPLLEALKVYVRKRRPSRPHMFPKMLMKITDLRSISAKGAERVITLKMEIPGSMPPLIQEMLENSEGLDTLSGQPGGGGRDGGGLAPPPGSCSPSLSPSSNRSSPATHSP
Method in brief: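 Transfected HepG2 reporter cells are exposed to chemicals for 24 h. Then RNA is extracted and the DR5 element reporter transcript is measured by RT-PCR and capillary electrophoresis, with bidirectional curve fitting relative to DMSO.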

[9] = target: Transcription factor E2F1 (Homo sapiens) (UniProt Q01094); experiment: ATG_E2F_CIS: Attagene CIS-FACTORIAL HepG2 Assay for human E2F Transcription Factor 1 (AID 2282935); details: HepG2 Attagene cis-reporter, E2F reporter RNA transcripts; actives raise or lower the signal
Sequence of Transcription factor E2F1 (Homo sapiens) (Q01094 whole entry, looked up): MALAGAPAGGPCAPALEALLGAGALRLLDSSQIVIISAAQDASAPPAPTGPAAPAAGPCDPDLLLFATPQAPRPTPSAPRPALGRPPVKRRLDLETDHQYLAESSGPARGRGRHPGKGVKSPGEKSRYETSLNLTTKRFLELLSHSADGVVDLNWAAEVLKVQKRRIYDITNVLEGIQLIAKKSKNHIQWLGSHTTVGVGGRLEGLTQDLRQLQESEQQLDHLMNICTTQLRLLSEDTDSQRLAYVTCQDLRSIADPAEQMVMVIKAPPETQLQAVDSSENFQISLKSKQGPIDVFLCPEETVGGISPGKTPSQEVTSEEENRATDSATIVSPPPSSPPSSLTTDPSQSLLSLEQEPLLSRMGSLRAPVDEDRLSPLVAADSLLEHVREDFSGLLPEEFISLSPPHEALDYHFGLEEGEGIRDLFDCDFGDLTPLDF
Method in brief: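 In this cis-factorial format, endogenous factor activity drives transfected reporters in HepG2; transcripts collected at 24 h are quantified by fluorescence after RT-PCR and capillary separation.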

[10] = ATG_E_Box_CIS: Attagene CIS-FACTORIAL HepG2 Assay for human Enhancer Box (E-box) (AID 2282936); details: HepG2 E-box cis-reporter transcription, actives raise or lower the signal
Method in brief: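 Measured 24 h post-dosing in HepG2 cells transfected with multiple cis-regulated reporter units, signal being reporter mRNA induction detected by fluorescent RT-PCR with capillary electrophoresis; gain or loss fitted against DMSO.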

[11] = ATG_M_61_CIS: Attagene CIS-FACTORIAL HepG2 Assay for M61 Transcription Factor (Internal Marker) (AID 2282937); details: HepG2 Attagene CIS-FACTORIAL M61 internal marker reporter; actives raise or lower the signal
Method in brief: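 Readout: fluorescent reporter mRNA fragments resolved by capillary electrophoresis after RT-PCR. Transiently transfected human HepG2 cells carried MRTU constructs reporting endogenous TF activity; 24 h chemical exposure; gain or loss of signal fitted relative to DMSO.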

[12] = ATG_EGR_CIS: Attagene CIS-FACTORIAL HepG2 Assay for human Early Growth Response 1 (EGR1) (AID 2282938); details: HepG2 Attagene CIS-FACTORIAL EGR reporter mRNA; actives raise or lower the signal
Method in brief: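 Read-out: fluorescent reporter-mRNA fragments resolved by capillary electrophoresis after RT-PCR, 24 h post-dose in transiently transfected HepG2. Endogenous transcription-factor activity reported via cis-element-regulated reporter units; gain or loss fitted relative to DMSO.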

[13] = ATG_M_19_CIS: Attagene CIS-FACTORIAL HepG2 Assay for M19 Transcription Factor (Internal Marker) (AID 2282939); details: HepG2 Attagene CIS-FACTORIAL M19 internal marker reporter; actives raise or lower the signal
Method in brief: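 Background-control endpoint from a multiplexed HepG2 reporter panel. Cells carrying cis-regulated reporter constructs are treated 24 h, then reporter transcripts are amplified, fluorescently labelled and sized by capillary electrophoresis. DMSO defines baseline.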

[14] = ATG_ERE_CIS: Attagene CIS-FACTORIAL HepG2 Assay for Estrogen Response Element (ERE) (AID 2282940); details: HepG2 ERE cis-reporter, Attagene RNA transcript; actives raise or lower the signal
Method in brief: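 Cells used were human hepatoma HepG2, transfected with multiple reporter transcription units under cis-regulatory promoters. Reporter mRNA, read 24 h post-dosing via fluorescent RT-PCR products on capillary electrophoresis, was fitted bidirectionally relative to DMSO.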

[15] = ATG_Ets_CIS: Attagene CIS-FACTORIAL HepG2 Assay for human Erythroblast Transformation Specific (ETS) (AID 2282941); details: HepG2 ETS cis-reporter transcription, actives raise or lower the signal
Method in brief: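 Cis-regulated reporter mRNA induction in HepG2 (transient transfection), 24 h exposure, RT-PCR plus capillary electrophoresis detection; DMSO serves as negative control and baseline.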

[16] = target: Hepatocyte nuclear factor 3-beta (Homo sapiens) (UniProt Q9Y261); experiment: ATG_FoxA2_CIS: Attagene CIS-FACTORIAL HepG2 Assay for human Forkhead box A2 (FOXA2) (AID 2282942); details: HepG2 cis-reporter transcription factor activity, 24 h; actives raise or lower the signal
Sequence of Hepatocyte nuclear factor 3-beta (Homo sapiens) (Q9Y261 whole entry, looked up): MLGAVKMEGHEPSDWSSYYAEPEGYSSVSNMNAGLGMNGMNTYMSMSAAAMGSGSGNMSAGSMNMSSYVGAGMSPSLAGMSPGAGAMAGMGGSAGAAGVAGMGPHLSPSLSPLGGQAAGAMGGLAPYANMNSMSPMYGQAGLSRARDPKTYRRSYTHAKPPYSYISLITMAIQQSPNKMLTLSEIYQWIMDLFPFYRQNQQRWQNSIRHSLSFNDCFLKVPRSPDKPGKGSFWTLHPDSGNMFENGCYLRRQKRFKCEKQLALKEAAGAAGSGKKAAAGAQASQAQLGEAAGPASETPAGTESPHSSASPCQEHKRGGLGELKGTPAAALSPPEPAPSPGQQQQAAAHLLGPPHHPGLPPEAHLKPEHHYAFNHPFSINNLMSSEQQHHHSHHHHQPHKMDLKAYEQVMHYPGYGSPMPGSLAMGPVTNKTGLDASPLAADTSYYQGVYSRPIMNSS
Method in brief: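 Readout: fluorescent reporter transcripts resolved by capillary electrophoresis after RT-PCR. Transiently transfected HepG2, 24 h compound exposure, endogenous TF activity at cis promoter elements. Gain or loss of signal fitted relative to DMSO.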

[17] = ATG_FoxO_CIS: Attagene CIS-FACTORIAL HepG2 Assay for human Forkhead box O (FoxO) (AID 2282943); details: HepG2 Attagene cis-reporter, FoxO element, mRNA; actives raise or lower the signal
Method in brief: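 24 h chemical exposure, HepG2 with transient cis-MRTU transfection. RNA extraction, oligo(dT) RT, reporter-specific PCR, primer-extension labelling, HpaI digestion, CE fragment analysis; bidirectional fit, DMSO baseline.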

[18] = ATG_GATA_CIS: Attagene CIS-FACTORIAL HepG2 Assay for human GATA Binding Protein (AID 2282944); details: HepG2 GATA cis-element reporter, Attagene multiplex mRNA; actives raise or lower the signal
Method in brief: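 Endogenous transcription factor activity was captured through cis-promoter-driven reporters in transfected HepG2 cells. After 24 h exposure, reporter transcripts were quantified by RT-PCR with fluorescent capillary electrophoresis, and responses fitted both directions against DMSO.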

| SMILES | outcome [1] | outcome [2] | outcome [3] | outcome [4] | AC50 [5] | outcome [6] | outcome [7] | outcome [8] | outcome [9] | outcome [10] | outcome [11] | outcome [12] | outcome [13] | outcome [14] | outcome [15] | outcome [16] | outcome [17] | outcome [18] | outcome [5] | AC50 [14] |
| --- | --- | --- | --- | --- | --- | --- | --- | --- | --- | --- | --- | --- | --- | --- | --- | --- | --- | --- | --- | --- |
| O=C(O)CCC(F)(F)C(F)(F)C(F)(F)C(F)(F)C(F)(F)C(F)(F)C(F)(F)F | inactive | inactive | inactive | inactive | 94.3 µM (active) | inactive | inactive | inactive | inactive | inactive | inactive | inactive | inactive | inactive | inactive | inactive | inactive | inactive |  |  |
| CSc1ccc(O)cc1C | inactive | inactive | inactive | inactive |  | inactive | inactive |  | inactive | inactive | inactive | inactive | inactive |  | inactive | inactive | inactive | inactive | inactive | 31.7 µM (active) |
